{"source": "PubChem BioAssay (NCATS)", "note": "Records with an inconclusive call do not appear. Where a call stands in place of a potency, no number is given. Calls of active or inactive are those of the source. Calls come from the whole dose curve; as a rule, active = well fitted inhibition curve with a large enough effect; inconclusive = small, poorly fitted or top-dose-only effect; inactive = flat fitted curve, though single readings scatter."}
{"biological_target": "Calcium and integrin-binding protein 1 (Homo sapiens) (UniProt Q99828)", "sequence (Q99828 whole entry, looked up)": "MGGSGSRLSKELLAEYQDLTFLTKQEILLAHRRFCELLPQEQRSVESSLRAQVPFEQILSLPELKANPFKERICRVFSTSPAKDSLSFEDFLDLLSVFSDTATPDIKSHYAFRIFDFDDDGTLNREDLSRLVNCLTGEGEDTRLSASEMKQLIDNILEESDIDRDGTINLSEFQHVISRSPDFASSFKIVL", "experiment": "Primary qHTS for Identification of Calcium Integrin Binding Protein 1 (CIB1) Competitor (AID 1508620);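 note: GST tagged CIB1 binding a fluorescein labelled alphaIIb integrin peptide tracer; top concentration of the series differs between compounds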", "conditions": "CIB1-GST / FITC-alphaIIb peptide fluorescence polarization; series mostly up to 114 µM", "how_it_was_run": "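Fluorescence polarization competition: CIB1-GST (1 uM final) preincubated with compound 15 min at room temperature, then FITC-labeled alphaIIb peptide (100 nM final) added for another 15 min. Polarization read at Ex 480/Em 540.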"}
{"smiles": "Cc1ccnc(NC(=S)N2CCN(c3cccc(C(F)(F)F)c3)C2)c1", "Potency": "inactive"}
{"smiles": "Nc1ncc(S(=O)(=O)N2CCOCC2)s1", "Potency": "inactive"}
{"smiles": "Cc1cc(C)nc(NC(=S)N2CCN(c3cnc4nccn4c3)CC2)c1", "Potency": "inactive"}
{"smiles": "Cc1noc(C)c1-c1ccc(Nc2nc(-c3ccncc3)nc3ccccc23)cc1F", "Potency": "inactive"}
{"smiles": "CC(C)Oc1cccc(-c2csc(N3CCC(C(N)=O)CC3)n2)c1", "Potency": "inactive"}
{"smiles": "CC(C)(C)c1ccc(NC(=O)c2cccs2)cn1", "Potency": "inactive"}
{"smiles": "Cc1ccc(OCCCn2c(CCNC(=O)C3CCCCC3)nc3ccccc32)cc1", "Potency": "inactive"}
{"smiles": "Cc1ccc(Cl)cc1NS(=O)(=O)c1cc2c(cc1Cl)CCC(=O)N2", "Potency": "inactive"}
{"smiles": "COc1ccccc1C1=Nn2c(nnc2-c2ccccc2OC)SC1", "Potency": "inactive"}
{"smiles": "O=C1c2ccccc2C(=O)N1c1cccc(O)c1", "Potency": "inactive"}
{"smiles": "O=C(O)c1ccc2c(c1)C(=O)N([C@H](Cc1ccc(F)cc1)C(=O)O)C2=O", "Potency": "inactive"}
{"smiles": "Nc1ccccc1C(=O)NCc1ccco1", "Potency": "inactive"}
{"smiles": "Cc1cccc([S+](=O)([O-])NC2CCN(C#N)CC2)c1", "Potency": "inactive"}
{"smiles": "COc1ccc(C2Nc3ccccc3C(=O)N2Cc2ccc(Cl)cc2)cc1COc1ccc(NC(C)=O)cc1", "note": "(stereo not given)", "Potency": "inactive"}
{"smiles": "COC(=O)c1ccc(O)c2ncc(N(C)C)cc12", "Potency": "inactive"}
{"smiles": "N#Cc1ccc(-c2ccc(CNc3ccc(N4CCC(C#N)CC4)cc3)o2)cc1", "Potency": "inactive"}
{"smiles": "O=C(Nc1ccc(F)c(C(F)(F)F)c1)Nc1cccc(-c2ccncc2)n1", "Potency": "inactive"}
{"smiles": "O=C1CCCC2=C1C1(CCCC1)N=C(Nc1nc3cc(Cl)ccc3o1)N2", "Potency": "inactive"}
{"smiles": "COC(=O)c1cncc(NC(=O)c2cccs2)c1", "Potency": "inactive"}
{"smiles": "N#CN1CCC(NS(=O)(=O)c2cccc(C(F)(F)F)c2)CC1", "Potency": "inactive"}
{"smiles": "Cc1ccc(-c2nccc(=O)n2CC(=O)NCCc2ccccc2)cc1", "Potency": "inactive"}
{"smiles": "Cc1cccc(-n2cnc3cc(C(=O)N4CCCC(C(F)(F)F)C4)ccc32)c1", "note": "(stereo not given)", "Potency": "inactive"}
{"smiles": "O=C(Nc1ncc(Cc2ccc(C(F)(F)F)cc2)s1)c1ccc(-c2cccnc2)o1", "Potency": "inactive"}
{"smiles": "O=S(=O)(c1ccc2c(c1)OCCO2)N1CCN(S(=O)(=O)c2ccccc2OC(F)(F)F)CC1", "Potency": "inactive"}
{"smiles": "N#Cc1c(-c2ccco2)no[n+]1[O-]", "Potency": "inactive"}
{"smiles": "Cc1ccc(OCCn2c(CCNC(=O)C3CCNCC3)nc3ccccc32)cc1", "Potency": "inactive"}
{"smiles": "O=C(Nc1cccc(C(F)(F)F)c1)c1cccs1", "Potency": "inactive"}
{"smiles": "Brc1ccc(-c2csc(N3CCC(c4nn[nH]n4)CC3)n2)cc1", "Potency": "inactive"}
{"smiles": "N#CN1CCC(NS(=O)(=O)c2cccc(F)c2)C1", "note": "(stereo not given)", "Potency": "inactive"}
{"smiles": "CCCN1CCN(c2cccc(Nc3nn4c(=O)c5ccccc5nc4s3)c2)CC1", "Potency": "inactive"}
{"smiles": "O=C(Nc1cncc(-c2cccnc2)c1)c1cccs1", "Potency": "inactive"}
{"smiles": "Oc1c(CN2CCCCC2)cc(COCc2ccccc2)c2cccnc12", "Potency": "inactive"}
{"smiles": "O=C1CCc2cc(S(=O)(=O)Nc3ccc4ncccc4c3)ccc2N1", "Potency": "inactive"}
{"smiles": "CC(=O)NC(c1cc(F)c2cccnc2c1O)C1CC1", "note": "(stereo not given)", "Potency": "inactive"}
{"smiles": "Cc1ccc(OCCn2c(CCNC(=O)/C=C/c3ccccc3Br)nc3ccccc32)cc1", "Potency": "inactive"}
{"smiles": "CCOC(=O)c1ccc(-n2cccc2/C=C2\\NC(=O)NC2=O)cc1", "Potency": "inactive"}
{"smiles": "Cc1cc(NS(=O)(=O)c2ccc(N(C)C(=O)Cc3ccc(Cl)c(Cl)c3)cc2)no1", "Potency": "inactive"}
{"smiles": "O=C1Nc2ccccc2/C1=C\\c1cc(Br)c(O)c(Br)c1", "Potency": "inactive"}
{"smiles": "O=S(=O)(c1cccc(Cl)c1)N1CCN(S(=O)(=O)c2ccc3c(c2)OCCO3)CC1", "Potency": "inactive"}
{"smiles": "O=C1CCCC2=C1C(c1[nH]ncc1Cl)N=C(Nc1nc3cc(Cl)ccc3o1)N2", "note": "(stereo not given)", "Potency": "inactive"}
